# In PubChem BioAssay AID1259416 (Broad Institute, 2018):
# Several values for one entry are separate records, joined by “and”; a condition that tells them apart may be missing. Equal entries are not always repeated. About 2,600 (3.8%) of roughly 69,000 compounds were called active. Shown is part of a subset that was picked to be rich in actives. Unmarked numbers belong to inactive results. Rule as the data show it: active = activity change below about -70% (passing the limit was not always enough); inconclusive = no clear call, values can overlap the other calls.
# Experiment: inhibitors of Toxoplasma growth in IFN-γ-primed hosts – cell-based, primary screen (AID 1259416);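 also: host cells are HeLa cells infected with Toxoplasma gondii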
# Conditions: Toxoplasma gondii growth in IFN-gamma-treated host cells; hits give low values; concentration not given here
row,Compound,"activity change, negative = inhibition"
1,Cc1cc(C(F)F)nn1CC(=O)NCCn1ncc(-c2ccncc2)c1-c1cccs1,-65.9%
2,O=C(NC1CC1)C1CN(Cc2cnc(NCc3ccccc3)nc2)CCN1 (centres undefined),-0.724%
3,Cc1nc(-c2ccc(F)cc2)sc1-c1ccc(SCc2ccc(Br)cc2)nn1,-0.254%
4,C#C[C@]1(O)CC[C@H]2[C@@H]3CCC4=CC(=O)CC[C@@H]4[C@H]3CC[C@@]21CC,-81.4% (active) and -75.5% (active)
5,Cc1ccc(NC(=O)CC(=O)N2CCCC(c3nc(CC(C)C)no3)C2)cc1 (centres undefined),25%
6,CCOC(=O)CCSc1nnc(CNc2cccc(Cl)c2)n1CCc1ccccc1,19.4%
7,C[C@H]1CN([C@@H](C)CO)C(=O)c2cccc(NC(=O)C3CCOCC3)c2O[C@@H]1CN(C)C(=O)Nc1cccc2ccccc12,5.47%
8,Cc1cc(C(=O)N2CCc3c(COCCN(C)C)cncc3C2)no1,-28.8%
9,O=S(=O)(NCc1ccccc1)N1CCCC1c1ccccn1 (centres undefined),-3.86%
10,C#C[C@]1(O)CC[C@H]2[C@@H]3CCC4=CC(=O)CC[C@@H]4C3CC[C@@]21CC (some centres undefined),-83.8% (active)
11,Clc1ccc(-c2noc3c2CN(CCn2cc(Cl)cn2)CC3)cc1,-72.1% (active)
12,COc1ccc(-c2noc(CSc3nc(C)cc(=O)[nH]3)n2)cc1OC,32.8%
13,CCCCc1ncc(CN2CCN(c3ccccc3OC)CC2C)[nH]1 (centres undefined),-2.06%
14,C[C@@H]1CN([C@H](C)CO)C(=O)c2cc(NC(=O)Cc3ccccc3)ccc2O[C@@H](C)CCCCO[C@@H]1CN(C)Cc1ccncc1,31.6%
15,Nc1cccc(CCc2nc3ccccc3[nH]2)c1,22%
16,O[C@@H]1CNCC[C@H]1CNCc1cccc(Oc2cccc(C(F)(F)F)c2)c1,-100% (active)
17,COCCc1noc(CN2CCCC2c2ccccn2)n1 (centres undefined),8.04%
18,CCOC(=O)c1nc(N2CCN(Cc3ccc4c(c3)OCO4)CC2)c2ccccc2n1,42.4%
19,Nc1cc(N2C[C@H]3CC=CC[C@H]3C2)nc(N2CCOCC2)n1,14.9%
20,CC1=CC[C@@H]2CN(C(=O)c3cc(C(C)(C)C)[nH]c(=O)n3)C[C@@H]2C1,5.83%

row,Compound,"activity change, negative = inhibition"
1,Cc1oc(C(C)(C)C)cc1C(=O)Nc1ccc(SCc2cccc(Cl)c2F)cc1,-75.3% (active)
2,COCCn1nnnc1CN(Cc1ccccc1)Cc1cc2ccc(C)c(C)c2[nH]c1=O,-81.4% (active)
3,COC(C)c1nncn1-c1cccc2ccccc12 (centres undefined),-48.2%
4,FC(F)(F)c1cccc2c(N3CCN(C4CCOCC4)CC3)ccnc12,-46.1%
5,Cc1ccc2[nH]c3c(c2c1)CCNC31C(=O)N(C)c2ccc(Br)cc21 (centres undefined),1.48%
6,CNc1nc(N2CCN(Cc3nccn3C(C)C)CC2)nc2c1CCC2,8.7%
7,CC(C)Cn1ncc2c1NC(=O)CC2c1csc(-c2ccccc2)n1 (centres undefined),-98.9% (active)
8,C/C=C/c1ccccc1[C@@H]1[C@@H](C#N)N(c2nc(CC)cs2)[C@@H]1CO,1.59%
9,COC(=O)c1ccc(-c2noc(-c3c(O)c4ccccc4[nH]c3=O)n2)cc1,21.8%
10,COc1ccc(S(=O)(=O)N2CCOCC2)cc1NC(=O)COc1ccccc1,-52.6%
11,O=C(CCC1(c2ccccc2)NC(=O)NC1=O)Nc1ccc(N2CCCCC2)c(F)c1 (centres undefined),-25.7%
12,CN(CCCc1ccccc1)C(=O)c1cc(CN2CCC(O)CC2)on1,6.96%
13,COc1cccc(C2=NN(C(=O)C(C)C)C(O)(C(F)(F)F)C2)c1 (centres undefined),-0.0765%
14,COc1ccc(NC(=O)c2cc3c(s2)CCN3C(=O)C2CC2)cc1,23.2%
15,Cc1ccc(CNC(=O)c2nc(Nc3ccc(C)cc3)c3ccccc3n2)cc1,40.8%
16,CCCc1ccc(N2C(=O)C3CCC(C)CC3C2=O)cc1 (centres undefined),7.51%
17,CCCC(=O)NCCc1sc(-c2cccc(F)c2)nc1C,257%
18,C[C@@H]1CN([C@H](C)CO)C(=O)c2cc(NS(=O)(=O)c3ccccc3)ccc2O[C@@H](C)CCCCO[C@H]1CN(C)C(=O)C1CCCCC1,-116% (active)
19,O=C(Cc1ccccc1)NCCc1nc(N2CCOCC2)ncc1C(=O)N1CCCC1,8.84%
